MITF TRPM1 HTS: activators of MITF-driven TRPM1 promoter activity in SK-MEL-5 cells. SK-MEL-5 TRPM1-promoter luciferase, 24 h; % of positive control, neutral wells = 0. activation, % at 12.5 µM. actives 0.75% (n = 300,000);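 active = mean activation of at least 80% with every replicate also reaching 80%; inconclusive = mean reaches 80% but some replicate falls short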
AF4-AF9 inh: blocks AF4 peptide binding to human AF9 | P42568 | AID 651704 | inhibition, % at 10 µM | actives 0.47% (n = 350,000) | AlphaScreen, biotin-AF4 peptide binding to FLAG-AF9;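 active = every replicate reaching a set inhibition limit, whatever the replicate mean, cut at about 25% in these data; inconclusive = mean inhibition reaches that limit but some replicates miss it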
Target sequence (P42568 whole entry, looked up): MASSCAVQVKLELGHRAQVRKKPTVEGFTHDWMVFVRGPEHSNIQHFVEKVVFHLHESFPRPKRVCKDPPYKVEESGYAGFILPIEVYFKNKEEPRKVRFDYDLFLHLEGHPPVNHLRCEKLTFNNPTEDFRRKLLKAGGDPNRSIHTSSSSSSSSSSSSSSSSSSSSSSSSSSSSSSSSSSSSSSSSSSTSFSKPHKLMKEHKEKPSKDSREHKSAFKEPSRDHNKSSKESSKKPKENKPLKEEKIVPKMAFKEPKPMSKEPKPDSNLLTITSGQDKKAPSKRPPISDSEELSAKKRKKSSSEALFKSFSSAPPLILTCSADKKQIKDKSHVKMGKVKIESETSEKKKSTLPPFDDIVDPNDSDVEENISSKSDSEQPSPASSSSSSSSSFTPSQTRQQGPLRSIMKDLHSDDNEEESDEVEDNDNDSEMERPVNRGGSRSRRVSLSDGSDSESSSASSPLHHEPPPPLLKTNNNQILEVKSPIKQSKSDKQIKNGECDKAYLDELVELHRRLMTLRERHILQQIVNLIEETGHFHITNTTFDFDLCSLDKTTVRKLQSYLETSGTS
Wnt bcat act: Wnt/beta-catenin pathway activation; Wnt/beta-catenin reporter cell assay, activator, plate reader; activation, % at 9.35 µM; actives 1.2% (n = 300,000); in the data active = activation above about 30%, passing the limit was not always enough; inconclusive = no clear call, values can overlap the other calls
esBAF inh: blocks esBAF chromatin remodeling in mouse ES cells; Bmi1-luciferase knock-in reporter, 24 h; 100% = twice the neutral-well signal; reporter increase, % at 12.5 µM; actives 2% (n = 350,000); in the data active = activation above about 40%; inconclusive = no clear call, values can overlap the other calls;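 note: a rise in the Bmi1 reporter signal indicates esBAF inhibition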
Ecoli rRNA inh: inhibits bacterial ribosomal RNA function over humanized ribosomes; actives 1.6% (n = 350,000); E. coli WT GFP vs humanized-ribosome RFP mutants, fluorescence, 24 h; stronger effect = lower value; DMSO median 0, no signal -100; GFP signal change (wild-type ribosome), % (test concentration not listed);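 active = significant combined selectivity score with lowered wild-type GFP, culture density cut under 30%, mutant RFP and density less affected; inactive = any of these conditions unmet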
Each line names hits and unclear results; the compound was inactive in the other large screens. This is a sample that favours compounds with a hit; in the whole collection about 3.7% have one here.

Cc1nnc(-c2cnn(C)c2N)n1Cc1ccc2c(c1)OCO2	none (no result: esBAF inh)
NC(=O)C1=C[C@H](C2CCCCC2)C[C@H](OCc2ccc(CO)cc2)O1	MITF TRPM1 HTS 107, Wnt bcat act inconclusive, esBAF inh 73 (no result: Ecoli rRNA inh)
O=C(N[C@@H]1C=C[C@@H](CC(=O)N2CCC(Cc3ccccc3)CC2)O[C@H]1CO)c1cnccn1	none (no result: MITF TRPM1 HTS, Wnt bcat act)
CCC(=O)Nc1cccc(NC(=S)NC(=O)c2cccc(C)c2)c1	Ecoli rRNA inh -17 (no result: esBAF inh)
COc1ccc([C@H]2CC(=O)C[C@@H](CCn3cc(-c4ccncc4)nn3)O2)cc1	none (no result: MITF TRPM1 HTS, esBAF inh)
COc1ccccc1-c1coc2cc(OC(=O)N3CCOCC3)ccc2c1=O	none (no result: MITF TRPM1 HTS, AF4-AF9 inh)
COc1cc(C=NNC(=O)C(=O)Nc2cccc(Cl)c2)cc(OC)c1O	none (no result: MITF TRPM1 HTS, esBAF inh)
CCOc1ccc(NC(=O)c2ccc(NC(=O)c3ccccc3Br)cc2)cc1	none
CCOC(=O)N1CCN(C(=O)COc2cccc3c2CCN(Cc2ccccc2F)C3=O)CC1	none (no result: esBAF inh, Ecoli rRNA inh)
CN(C)c1ccc(N/C=C/C(=O)c2ccco2)cc1	Wnt bcat act 43 (no result: AF4-AF9 inh, Ecoli rRNA inh)
O=c1c2c3c(sc2nc2n1CCCC2)CCCCC3	none (no result: AF4-AF9 inh, Wnt bcat act, esBAF inh, Ecoli rRNA inh)
O=C1CC[C@@H](O)CCN1CC[C@H](Sc1ccc(Br)cc1)c1ccccc1	none
Cc1cc(C)c(C(=O)CN2C(=O)NC3(CCCCC3)C2=O)cc1C	none (no result: esBAF inh)
C[C@H](CO)N1C[C@H](C)[C@@H](CN(C)Cc2ccc3c(c2)OCCN3C)OCc2ccccc2-c2c(n(C)c3ccccc23)C1=O	AF4-AF9 inh 31 (no result: MITF TRPM1 HTS, Wnt bcat act, esBAF inh)
Cc1nc(Nc2ccccc2Cl)sc1C(=O)Nc1ccccc1	none (no result: esBAF inh)
COC(=O)c1ccc(N2CCN(C)CC2)c(NC(=O)c2sc3ccccc3c2Cl)c1	AF4-AF9 inh 26.2 (no result: MITF TRPM1 HTS)
CS(=O)(=O)N1CCc2cc(C(=O)N3CCN(c4ccc(F)cc4)CC3)ccc21	none
O=C(c1cc(-c2cccc(O)c2)on1)N1CCCCCC1	MITF TRPM1 HTS 93, Wnt bcat act 37
Cc1c(N2C(=O)/C(=C\C3CC=CCC3)SC2=S)c(=O)n(-c2ccccc2)n1C (configuration not stated)	esBAF inh 44 (no result: Ecoli rRNA inh)
CSc1nnnc2ccccc12	none
COc1ccc([C@H]2C[C@@H](n3cc(COC(=O)c4ccccc4)nn3)[C@H](O)CN2C(=O)C2CCCCC2)cc1	none (no result: MITF TRPM1 HTS)
CC(CC(=O)Nc1nc2ccccc2[nH]1)c1ccccc1 (configuration not stated)	esBAF inh 70 (no result: AF4-AF9 inh, Ecoli rRNA inh)
COc1cccc(NC(=O)NCCc2ccc(Cl)cc2)c1	Ecoli rRNA inh -24
COc1ccc2c3c(n(C)c2c1)[C@H](CO)N(C(=O)C1CC1)CC31CN(Cc2cccc(F)c2)C1	none (no result: MITF TRPM1 HTS, Wnt bcat act, esBAF inh)
CC(C)NC(=O)N(C)C[C@@H]1Oc2ccc(NS(=O)(=O)c3ccc(Cl)cc3)cc2CC(=O)N([C@@H](C)CO)C[C@@H]1C	AF4-AF9 inh 36 (no result: MITF TRPM1 HTS, Wnt bcat act)
COc1ccc(NC(=O)Nc2nccs2)cc1	none (no result: AF4-AF9 inh, Wnt bcat act, Ecoli rRNA inh)
Cc1ccc(C(=O)Oc2cccc(-n3cnnn3)c2)cc1	MITF TRPM1 HTS 111.8 (no result: esBAF inh)
NC(=O)N/N=C(/CCCCCC/C(=N\NC(N)=O)c1ccccc1)c1ccccc1	Wnt bcat act 37, Ecoli rRNA inh -26 (no result: MITF TRPM1 HTS, esBAF inh)
O=C(C[C@@H]1C=C[C@H](NC(=O)CN2CCOCC2)[C@H](CO)O1)NCCc1ccccc1	none (no result: MITF TRPM1 HTS, Wnt bcat act)
Cc1ccc(C(=O)/C=C\C(=O)c2ccc(C)cc2)cc1	none (no result: esBAF inh)
CC1(C)CC(=O)c2cnc(N3CCN(c4ccccc4)CC3)nc2C1	none (no result: AF4-AF9 inh, Wnt bcat act, Ecoli rRNA inh)
Cc1[nH]nc(Nc2ccc(Br)cc2)c1[N+](=O)[O-]	none (no result: MITF TRPM1 HTS, esBAF inh)
COc1ccc([N+](=O)[O-])c(C=CC(=O)c2ccccn2)c1	none (no result: MITF TRPM1 HTS, esBAF inh)
O=C(/C=C/Nc1cccc(F)c1)c1ccco1	MITF TRPM1 HTS 93, esBAF inh 45 (no result: AF4-AF9 inh, Wnt bcat act, Ecoli rRNA inh)
C[C@@H]1CN([C@@H](C)CO)C(=O)c2cc(NS(=O)(=O)c3ccc(Cl)cc3)ccc2O[C@H]1CN(C)S(=O)(=O)c1ccc(Cl)cc1	none (no result: MITF TRPM1 HTS, Wnt bcat act)
COc1ccc2c3c(n(C)c2c1)[C@@H](CO)N(C(=O)C1CCCC1)CC31CCN(Cc2cccc(F)c2)CC1	AF4-AF9 inh 38 (no result: MITF TRPM1 HTS, Wnt bcat act, esBAF inh)
CC(C)c1ccc(N(C(=O)c2csnn2)C(C(=O)NC(C)(C)C)c2ccncc2)cc1 (configuration not stated)	esBAF inh 58 (no result: AF4-AF9 inh, Wnt bcat act, Ecoli rRNA inh)
COc1cc(S(=O)(=O)NC2CCCC2)ccc1F	none (no result: AF4-AF9 inh, Ecoli rRNA inh)
CC(=O)c1sc(NC(=O)c2ccc3c(c2)OCO3)nc1C	MITF TRPM1 HTS 114, Wnt bcat act 39
CCOc1ccc(-c2cnc3cccnn23)cc1	none (no result: MITF TRPM1 HTS)
COc1ccccc1Nc1nc(-c2cccnc2)cs1	esBAF inh 44
CCOC(=O)C1CCCN(S(=O)(=O)c2c(C)[nH]c(C)c2C(=O)N2CCCC2)C1 (configuration not stated)	none
Cc1ccc(NC(=O)C2CCN(S(=O)(=O)c3ccc(Cl)c(C(F)(F)F)c3)CC2)nc1	none
CCOC(=O)c1ccc(NC(=O)Nc2ccc(OC)c(OC)c2)cc1	none (no result: AF4-AF9 inh, Wnt bcat act, Ecoli rRNA inh)
N#Cc1cc([N+](=O)[O-])ccc1N1CCN(c2ccccc2O)CC1	Ecoli rRNA inh -24 (no result: esBAF inh)
Cc1cccc(C)c1OCC(O)CN1CCN(c2ccccc2)CC1 (configuration not stated)	Ecoli rRNA inh -29
O=C(NC(=S)Nc1ccc([N+](=O)[O-])cc1O)C1CCCCC1	none (no result: esBAF inh)
CCN1CCc2nc(NC(=O)c3ccc4c(c3)OCCO4)sc2C1	esBAF inh 41 (no result: MITF TRPM1 HTS, AF4-AF9 inh, Ecoli rRNA inh)
O=C(NNS(=O)(=O)c1ccccc1[N+](=O)[O-])c1cccc(Br)c1	none (no result: MITF TRPM1 HTS)
Oc1ccc2ccccc2c1CNc1ccccc1	Ecoli rRNA inh -13
Cc1ccc(Nc2n[nH]c(C)c2[N+](=O)[O-])cc1	MITF TRPM1 HTS 96, Wnt bcat act 45 (no result: AF4-AF9 inh, esBAF inh, Ecoli rRNA inh)
COc1ccccc1NC(=O)C1=C(C)Nc2nc(-c3cccs3)nn2C1c1cccc(O)c1 (configuration not stated)	none (no result: MITF TRPM1 HTS, AF4-AF9 inh, Wnt bcat act, Ecoli rRNA inh)
CNC[C@H]1Oc2ccc(NC(=O)CCN3CCOCC3)cc2C(=O)N([C@H](C)CO)C[C@@H]1C	none (no result: MITF TRPM1 HTS, Wnt bcat act)
CCc1cccc(NC(=O)C2CCN(S(=O)(=O)c3ccc4[nH]c(=O)ccc4c3)CC2)c1	AF4-AF9 inh 40 (no result: MITF TRPM1 HTS)
CCNC(=O)C[C@@H]1C=C[C@@H](NS(=O)(=O)c2ccc(C)cc2)[C@H](CO)O1	none (no result: MITF TRPM1 HTS, Wnt bcat act)
O=C(Nc1nc(-c2ccc(Cl)cc2)cs1)C1CCCO1 (configuration not stated)	Wnt bcat act 65, esBAF inh 48
Cn1ccc(C(=O)NC(=S)Nc2ccc([N+](=O)[O-])cc2O)n1	esBAF inh 69
O=C(NCc1ccco1)c1sc2ccccc2c1Cl	esBAF inh 48.9 (no result: AF4-AF9 inh, Wnt bcat act, Ecoli rRNA inh)
Cc1c(Cl)c([N+](=O)[O-])nn1Cc1ccc(C(=O)Nc2ccc(Cl)cn2)o1	none (no result: AF4-AF9 inh, Wnt bcat act, esBAF inh, Ecoli rRNA inh)
CC[C@]12c3[nH]c4cc(CCC(=O)N(C)C)ccc4c3CCN1C(=O)[C@@H](CC(=O)NC(C)(C)C)C[C@@H]2C(=O)N1CCN(C(=O)C2CC2)CC1	none
COc1ccc(C(=O)NCC(c2ccco2)N2CCc3ccccc3C2)c(OC)c1 (configuration not stated)	none (no result: MITF TRPM1 HTS)
Fc1ccc(-c2nc3ccc(Cl)cn3c2Cc2ccccc2)cc1	none (no result: MITF TRPM1 HTS)
CCOC(=O)Nc1nnc(-c2ccccc2OC)s1	none (no result: AF4-AF9 inh, Wnt bcat act, Ecoli rRNA inh)

Compound activity from PubChem.
